Experimental findings from PubChem BioAssay AID504582 (Broad Institute, 2011) are described below.

SMILES strings stand for the structures. Screen size: about 340,000 compounds; about 2,300 (0.68%) were called active. For the sample, actives were picked, then their nearest neighbours and some compounds at random. Values without a mark were called inactive. Rule as the data show it: active = growth rescue above about 28% (passing the limit was not always enough); inconclusive = no clear call, values can overlap the other calls.

The nature of this test: rescue of yeast from PfHsp40 toxicity, primary screen, S. cerevisiae, ATP luminescence (AID 504582).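 Also: yeast W303a lacking pdr1 and pdr3 grown in galactose medium; growth measured after three days at 30 °C.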 To be noted: S. cerevisiae expressing PfHsp40, growth rescue, at 12.5 µM, active compounds read high.
Consider `CCc1ccc(NC(=O)N[C@H](C(=O)O)C(C)CC)cc1` (some centres undefined), for which the growth rescue is -0.138%.

As for `O=C(Cn1c(NCCO)nc2ccccc21)c1ccc(Cl)cc1Cl`, the growth rescue was 0.311%. On to `COC(=O)c1cc2occc2n1Cc1nc(-c2ccccc2C)oc1C`, for which the growth rescue was 1.43%. The value for `CCOc1ccc(C(CC(=O)O)NC(=O)Cc2ccccc2)cc1OC` (centres undefined) was -0.249%; that for `COc1ccc(CNC(=O)COC(=O)C2=Cc3ccccc3OC2)cc1` was 0.075%. For `O=C(Nc1ccc2ccccc2c1)/C(=C\c1ccc2c(c1)OCO2)NC(=O)c1ccco1` the value was 0.409%; for `CSc1ncccc1C(=O)NCc1ccccc1Cl`, 1.68%. Regarding `CSCCC(NC(=O)c1ccccc1)C(=O)N1CCN(Cc2ccc(Cl)cc2)CC1` (centres undefined), the growth rescue is 0.474%. Consider `COc1cc(C(=O)NC2CCN(C)CC2)ccc1Nc1ncc2c(n1)N(C1CCC(O)CC1)CCC(=O)N2C` (centres undefined), for which the growth rescue was 44.4% (active). For the compound `O=C(c1ccc(-c2ccccc2)cc1)C1CCCN(C(=O)c2cncs2)C1` (centres undefined), the growth rescue is 373% (active). `CC1CCCN(CC(O)COCc2ccccc2)C1` (centres undefined): the growth rescue was -0.272%.

Take `COc1ccc2[nH]c3c(C)c4cc[n+](C)cc4c(C)c3c2c1`: the growth rescue was 122% (active). For `CC(=O)N(OCc1ccc(OC(C)C)c(Cl)c1)C(C)=O`, the growth rescue is -0.894%.

As for `O=C(CN1CCCC1)Nc1sc2c(c1C(=O)Nc1ccccc1)CCCC2`, the growth rescue is 0.179%.

In the case of `COC(=O)[C@@H]1C[C@@]2(O)[C@H](O)[C@H](O)[C@H](O)C[C@H]2N1Cc1ccc(C)s1`, the growth rescue is -1.59%. For `Cc1ccc(OCC(O)CN2CCN(CC(O)COc3ccc(C)cc3Cl)CC2)c(Cl)c1` (centres undefined) the value was 65.8% (active); for `N#CCc1ccc(NC(=O)c2ccccc2C(=O)Nc2ccc(CC#N)cc2)cc1`, -0.068%. For `Cc1c(NC(=O)C(C)Oc2cccc(Cl)c2)c(=O)n(-c2ccccc2)n1C` (centres undefined) the value was 0.003%. With `Oc1c(C(c2ccccn2)N2CCOCC2)ccc2cccnc12` (centres undefined), the growth rescue is 457% (active).

In the case of `COC(=O)c1cccc([N+](=O)[O-])c1CS(=O)(=O)c1ccc(C)cc1`, the growth rescue is -1.34%. For `CCCc1ccc(OCC(=O)NNC(=S)NC(=O)c2ccco2)cc1` the value was 58% (active); for `Cc1cccc(NC(=O)Nc2cccc(Oc3c(F)c(F)c(F)c(F)c3F)c2)c1`, -0.315%. With `O=C(c1ccc2c(c1)OCO2)N1CCNc2ccccc2C1`, the growth rescue is -1.38%.

With `Cc1nn(Cc2ccccc2Cl)c(C)c1NC(=O)Cn1nc([N+](=O)[O-])c(Cl)c1C`, the growth rescue is -0.0385%. Turning to `Cc1cccc(OCC(O)CN2CCN(S(=O)(=O)c3ccc(C)cc3C)CC2)c1` (centres undefined), the growth rescue is 0.709%.

On to `CCN(CC)CCCNC(=O)CCn1nc(-c2ccc(Cl)cc2)ccc1=O`, for which the growth rescue was -0.666%.

With `O=C1c2ccccc2C2=Nc3ccccc3SC(c3ccccc3F)C12` (centres undefined), the growth rescue is 152% (active). Regarding `O=C(Nc1ccccc1C(=O)O)c1cc(S(=O)(=O)N2CCCCC2)cs1`, the growth rescue was 0.561%. The value for `Cc1ccc(-c2nn(C(C)(C)C)c3ncnc(N)c23)cc1` was 263% (active).

As for `COc1ccc(NC(=O)CSc2nc3ccccc3c(=O)n2C)cc1`, the growth rescue is -2.46%.

Take `O=C(c1noc2c1CCCC2)N1CCc2ccccc2C1`: the growth rescue was -0.161%. Regarding `Cc1nc(C(=O)N2CCCC(C(=O)c3ccc(Cl)cc3)C2)cs1` (centres undefined), the growth rescue was -0.97%.

Consider `Cc1onc(-c2c(Cl)cccc2Cl)c1C(=O)NNC(=O)c1c(-c2c(Cl)cccc2Cl)noc1C`, for which the growth rescue was -0.106%. For `Cc1cc(C)cc(OCC(=O)NNC(=O)c2cc3ccccc3oc2=O)c1` the value was -1.97%; for `CC(Oc1cccc(NC(=O)c2cccs2)c1)C(=O)c1ccccc1` (centres undefined), 3.27%. As to `COc1ccc(OCC(O)CNCCNc2nccc(C(F)(F)F)n2)cc1` (centres undefined), the growth rescue was 62.4% (active). In the case of `Cc1cc(C)cc(N)c1`, the growth rescue was -0.449%. In the case of `COc1cnc(-c2ccccn2)nc1Oc1ccc(C(C)(C)C)cc1`, the growth rescue was 162% (active). As for `CC(C)C[C@@H](COc1ccccc1)N1CCN(CC(C)C)CCC1=O`, the growth rescue was 0.09%.

On to `O=C(CCc1nnc2ccc(NCCCN3CCCC3=O)nn12)NCc1ccccc1Cl`, for which the growth rescue is -0.483%. For `CC(=O)c1ccc(NC(=O)c2ccc(-n3cncn3)c([N+](=O)[O-])c2)cc1` the value was 0.873%; for `COC(=O)c1nc(NC(=O)c2ccccc2)n[nH]1`, -0.423%. Regarding `COc1cc(/C=N/O)cc(Br)c1OCc1cccc(Cl)c1`, the growth rescue is 157% (active).

Regarding `O=c1oc2ccccc2cc1-c1cn(-c2ccccc2)c(=S)[nH]1`, the growth rescue is 2.32%. Regarding `Cc1cc(C)n(CC(O)COc2ccc(C(C)(C)C)cc2)n1` (centres undefined), the growth rescue is 0.193%. In the case of `O=C(NC1=CC(=O)c2ccccc2C1=O)c1ccccc1`, the growth rescue is 300% (active).

As to `CCc1ccccc1NC(=O)CSc1nnc(-c2ccncc2)o1`, the growth rescue is -0.233%.

Take `Cc1cc(NC(=O)CN2CCCC(C)C2)n(-c2nc3ccccc3s2)n1` (centres undefined): the growth rescue was -1.25%.

With `CCOC(=O)C1CCCN(C(=O)CN(c2ccc(OC)cc2)S(=O)(=O)c2c(C)noc2C)C1` (centres undefined), the growth rescue was 0.46%. As for `O=C(O)c1cc2ccccc2c(=O)s1`, the growth rescue is -1.29%. Take `CC(=O)C(C)n1cnc2scc(-c3ccc(C)cc3)c2c1=O` (centres undefined): the growth rescue is 0.285%. Regarding `C#CCOCCOCCOCCNc1nc(N2CCN(C(=O)[C@H](C(C)C)n3cc(CCO)nn3)CC2)nc(N2CCN(C(=O)[C@H](C(C)C)n3cc(CCO)nn3)CC2)n1`, the growth rescue is -2.28%.

As to `CN1CCN(c2nc(Nc3ccc(O)cc3)nc3ccccc23)CC1`, the growth rescue is -0.529%. Take `O=C1c2ccccc2C(=O)N1CCC#Cc1ccc2cc(C3(O)CCCCC3)oc(=O)c2c1`: the growth rescue was 0.213%. Regarding `Cc1ccc(-c2nn(-c3ccccc3)cc2C(=O)NC2CCC(O)CC2)cc1` (centres undefined), the growth rescue was -0.972%.

`Cn1c(C(=O)OC(C(=O)NC2CCCCC2)c2ccccn2)cc2sccc21` (centres undefined): the growth rescue was 1.92%.

As for `CC1(C)C=Cc2c(ccc3c2OC[C@@H](c2ccc(O)cc2O)C3)O1`, the growth rescue was 232% (active). The value for `COc1ccc(N2CCN(C(=O)CNC(=O)c3ccc(Br)o3)CC2)cc1` was 0.176%; that for `CCCC1OC23CCCCC2C(C#N)(C#N)C1(C#N)C(=N)O3` (centres undefined) was -1.17%. `CCn1c(/C=C/Nc2ccccc2)[n+](CC)c2ccc(C(=O)OCC(F)(F)F)cc21`: the growth rescue is -1.14%. The value for `CSCc1cc(N2CCOCC2)nc(SCc2ccc(Cl)cc2Cl)n1` was 21.9%; that for `OC(COc1ccc(F)cc1Cl)CN1CCc2ccccc2C1` (centres undefined) was 0.0845%; that for `Cc1ccc2c(c1)N(C(=O)CCC(=O)NCc1cccnc1)CCO2` was -1.04%. Take `COc1cc2c(cc1OC)C(C)N(S(=O)(=O)c1cnc(Cl)c(Cl)c1)CC2` (centres undefined): the growth rescue was 1.43%.

As for `COC(=O)c1c(C)c(C)nc(N)c1C#N`, the growth rescue was 0.0365%.

Turning to `COc1ccc(C(CNC(=O)c2ccc(NS(=O)(=O)c3ccc(F)c(C)c3)cc2)N(C)C)cc1` (centres undefined), the growth rescue is -1.73%. `COC(=O)C1=NNC2(c3ccc(C)cc3)C(=O)N(c3cccc(C)c3C)C(=O)C12` (centres undefined): the growth rescue is -0.596%.

On to `CN(C)Cc1c(O)ccc2c(=O)c(-c3ccccc3Cl)coc12`, for which the growth rescue was -1.86%. `Cc1ccc(S(=O)(=O)N2CCOCC2)cc1C(=O)Nc1ccccc1N1CCCC1`: the growth rescue is 0.57%. For the compound `COc1ccc(C(=O)CN2C(=O)NC(C)(c3ccc(C)cc3)C2=O)cc1OC` (centres undefined), the growth rescue is 0.439%. The value for `CC(=O)c1cc(NC(=O)c2ccccc2)c(=O)oc1/C=C/N(C)C` was 1.15%; that for `Cc1noc(C)c1COc1ccc(C(=O)NCCOc2ccccc2)cc1` was 0.221%. Take `CCC(C)N(C)C1CCN(C(=S)Nc2ccc(OC)cc2)CC1` (centres undefined): the growth rescue is 0.96%. As to `Cn1cncc1C#Cc1c(-c2ccsc2)sc2ccccc12`, the growth rescue is 311% (active). Turning to `CC1CCCC(NC(=O)c2cc(S(=O)(=O)N3CCCCC3)ccc2Cl)C1C` (centres undefined), the growth rescue is 2.29%.

With `Cn1c(=O)n(C)c2cc(CNc3ccc(N4CCOCC4)c(C(=O)O)c3)ccc21`, the growth rescue was -0.489%.

As for `Cn1nccc1C(=O)N1CCCC(C(=O)c2ccc(Oc3ccccc3)cc2)C1` (centres undefined), the growth rescue was 1.09%.

`O=C(CN1C(=O)C2C3C=CC(C3)C2C1=O)Nc1nc(-c2ccccn2)cs1` (centres undefined): the growth rescue is -0.446%. The value for `CC(=O)Nc1ccccc1NC(=O)c1cc(C)cc(C)c1` was 51.5% (active); that for `COc1ccc(CNC(=O)C2CCN(C(=O)c3ccco3)CC2)cc1` was 0.344%. For the compound `O=C(O)CCCCOn1ccnc1`, the growth rescue was -2.14%.

`CCOc1cccc(NC(=O)Cn2nc(-c3ccc4c(c3)OCCO4)ccc2=O)c1`: the growth rescue was 1.19%. Consider `Nc1cccnc1Sc1ccccc1`, for which the growth rescue is -0.346%. `O=C(/C=C/c1ccccc1)Oc1coc(CSc2ncccn2)cc1=O`: the growth rescue was 1.58%. Turning to `O=C(NNC(=O)c1ccccc1O)c1ccccc1O`, the growth rescue is 68% (active). Regarding `COc1ccc(C(CNC(=O)c2ccc(S(=O)(=O)Nc3ccccc3F)cc2)N(C)C)cc1` (centres undefined), the growth rescue was 33.3% (active). Regarding `CC12CCC(C(=O)N(NC(=O)c3ccccc3O)C1=O)C2(C)C` (centres undefined), the growth rescue is 64.6% (active). As for `COc1ccc(-c2cc(C(=O)NCCCN3CCOCC3)no2)cc1`, the growth rescue was 0.263%.

In the case of `O=C(NCC1COc2ccccc2O1)C1(c2ccccc2)CCCC1` (centres undefined), the growth rescue is 2.05%.

Take `CC(C)CNC(=O)COC(=O)/C=C/c1ccccc1[N+](=O)[O-]`: the growth rescue was -0.287%.

As to `COc1ccc(C(=O)COC(=O)COc2ccc(C)c(C)c2)cc1`, the growth rescue was 0.0365%. Consider `CCn1cnc2scc(-c3ccc(C)c(C)c3)c2c1=O`, for which the growth rescue is 1.65%. For `C#CCOCCOCCOCCNc1nc(N2CCN(C(=O)CCCCCCCCCCNC(=O)[C@H]([C@@H](C)CC)n3cc(CCCCN=C(N)N)nn3)CC2)nc(N2CCN(C(=O)CCCCCCCCCCNC(=O)[C@H](CO)n3cc(CCCSC)nn3)CC2)n1` the value was 29.5% (active); for `O=C(CNC(=O)c1ccc(-c2ccccc2)cc1)OCc1ccc(Cl)cc1`, -0.241%.
